Source: PubChem
Compounds with a hit are over-represented: about 3.2% of the library has one in this group of screens.
TWEAK-Fn14 inh – blocks TWEAK-Fn14 interaction in a reporter cell assay. TWEAK-stimulated Fn14 reporter cells, luciferase luminescence, 8 h. inhibition, % at 10 µM. 360,000 tested, 2% active; in the data active means inhibition above about 50%
PAX8 inh HTS – lowers PAX8-driven luciferase in RMG-I cells | RMG-I TPO-luciferase reporter, SteadyGlo, 24 h | inhibition, % at 12.6 µM | 360,000 tested, 1.2% active | AID 652154;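 active means mean replicate inhibition at least 60% with every replicate also reaching 60%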;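 further: luciferase light reporting Pax8 driven TPO promoter activity; plate controls were median of neutral control wells for no effect and mitoxantrone controls for full effect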
TROY NFkB inh – TROY signaling inhibition. 360,000 tested, 0.98% active. Q293 LMP1-TROYcd NF-kB luciferase reporter, 4 h. inhibition, % at 10 µM;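 active means compounds whose plate-normalised and pattern-corrected inhibition of the luciferase reporter signal at the single screening dose is 50% or more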
EWS-Fli inh – inhibitors of EWS/Fli oncoprotein transcriptional activity | 350,000 tested, 0.67% active | A673 NR0B1-luciferase reporter, viability-normalised | AID 651661 | inhibition, % at 12.6 µM;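 active means mean inhibition of at least 50% after viability correction, with every replicate also passing that limit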;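 further: firefly luciferase signal divided by Alamar Blue viability fluorescence both relative to DMSO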
EBV LMP1 NFkB – Epstein-Barr LMP1 NF-kappaB reporter inhibition. LMP1-induced NF-kappaB luciferase reporter cells, luminescence. inhibition, % at 12.5 µM. 350,000 tested, 0.69% active. AID 504558; in the data active means inhibition above about 41%;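 further: 0% = neutral control wells and 100% = reference inhibitor control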
LGR2 antag – blocks bursicon-induced cAMP signaling via Drosophila LGR2. HEK293 LGR2, CRE-luciferase, bursicon-stimulated, 4 h. inhibition, % at 9.99 µM. 380,000 tested, 0.35% active. AID 720647;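 active means drop in luminescence signal, shown as inhibition above about 50% in the replicate tests, limit read from the data, passing the limit was not always enough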;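 further: agonist challenge used bursicon conditioned medium at about half maximal strength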
* marks the source's active call; other numbers are inactive results; ? = inconclusive; / = no result shown.

SMILES | TWEAK-Fn14 inh | PAX8 inh HTS | TROY NFkB inh | EWS-Fli inh | EBV LMP1 NFkB | LGR2 antag
COCC#Cc1ccc([C@@H]2[C@H]3CN(C(=O)C4CC4)CC(=O)N3[C@H]2CO)cc1 | / | 10 | / | 7 | / | 11
CCNC(=O)C1CCCN(C(=O)c2ccc(F)c(Cl)c2)CC1 (stereo not given) | 2 | 76* | 2 | -6 | / | -4
CC1=CC(=O)C=CC1=Nc1ccc(N(C)C)cc1 | 67* | 10 | 9 | 5 | / | -13
CC(C)NC1=C(Cl)C(=O)c2ccccc2C1=O | 14 | / | -28 | / | -17 | /
C[C@@H]1CN([C@H](C)CO)C(=O)c2cccc(NC(=O)Nc3ccc(C(F)(F)F)cc3)c2O[C@@H]1CN(C)C(=O)Nc1ccccc1 | / | 11 | / | 8 | / | 15
COc1ccc(CC(=O)N2CCOCC2)cc1 | 99* | / | -15 | / | -4 | /
O=C(C1=C(Nc2ccccc2)c2ccccc2S(=O)(=O)N1)c1ccccc1 | 74* | 6 | 55* | 5 | -9 | /
O=S(=O)(c1ccccc1F)N1CC[C@@H]2[C@H]1c1cc(-c3ccccc3F)ccc1N[C@@H]2CO | / | -33 | / | 13 | / | -1
O=C(C[C@@H]1CC[C@H]2[C@@H](COC[C@@H](O)CN2C(=O)C2CC2)O1)NCc1ccccc1Cl | / | -5 | / | -2 | / | 23
COc1ccc(-n2cccc2/C=C2/NC(=O)N(c3cccc(Cl)c3)C2=O)cc1 | 56* | -27 | 76* | -11 | -14 | /
C/C=C/c1cnc2c(c1)C(=O)N([C@H](C)CO)C[C@@H](C)[C@H](CN(C)C(=O)Cc1ccccn1)O2 | / | -3 | / | -11 | / | -36
C[C@H](CO)N1C[C@H](C)[C@H](CN(C)S(=O)(=O)c2ccc(Cl)cc2)Oc2ccc(NC(=O)CCCCCC(=O)Nc3ccccc3N)cc2CC1=O | / | 7 | / | 41 | / | -6
O=C(NCCc1ccccc1)c1ccc([N+](=O)[O-])cc1 | 58* | -76 | 11 | / | 10 | /
COc1ccc(-c2cn[nH]c2-c2ccc(OCC(=O)NN)cc2O)cc1OC | -1 | -17 | 4 | -9 | 1 | 8
COc1ccccc1C(=O)NNC(=S)NC(=O)c1cc(OC)c(OC)c(OC)c1 | 14 | 63* | -13 | 22 | 16 | 14
C[C@@H]1CCCCO[C@H](CN(C)C(=O)Nc2ccc(C(F)(F)F)cc2)[C@H](C)CN([C@@H](C)CO)C(=O)c2cc(NC(=O)NC3CCCCC3)ccc2O1 | / | -17 | / | 0 | / | 18
CCOC(=O)N1CCN(C(=O)CSCC(=O)Nc2nc(-c3ccc(-c4ccccc4)cc3)cs2)CC1 | 93* | -3 | 57* | 4 | 31 | 51*
O[C@H]1CN(CC2CCCCC2)[C@@H](c2ccc(Cl)cc2)C[C@@H]1n1cc(C2CC2)nn1 | 30 | -13 | 52* | 16 | 8 | 10
Cc1cc2c(=Cc3ccc(N(C)C)cc3)c3ccccc3n2[n+]1C | 67* | / | 41 | 32 | 24 | 50
CCOc1ccc(/C=N/NC(=O)c2nnn(-c3nonc3N)c2-c2ccc(OCC)cc2)cc1 | -13 | 18 | 7 | -7 | -11 | -1
COc1ccc(NC(=O)Nc2ccc3c(c2)C(=O)N([C@@H](C)CO)C[C@H](C)[C@H](CN(C)C(=O)c2ccccc2)OCCCC[C@H](C)O3)cc1 | / | 10 | / | 2 | / | 2
COc1cccc(C2=NO[C@@H]3C(=O)N(c4ccc5c(c4)OCCO5)C(=O)[C@H]23)c1OC | 77* | -14 | 69* | / | 24 | /
C[C@H]1CCCCO[C@H](CN(C)C(=O)Nc2ccccc2)[C@@H](C)CN([C@@H](C)CO)C(=O)c2cc(NC(=O)C3CCCCC3)ccc2O1 | / | 2 | / | -3 | / | 17
CCOC(=O)N1CCN(C(=O)COC(=O)c2cc(Cl)c(O)c(Cl)c2)CC1 | 72* | 7 | 17 | 3 | 4 | -26
CC(=O)OCC1OC(Nc2cccc(C)c2)C(OC(C)=O)C(OC(C)=O)C1OC(C)=O (stereo not given) | 7 | -6 | -8 | / | 53* | 3
SMILES | TWEAK-Fn14 inh | PAX8 inh HTS | TROY NFkB inh | EWS-Fli inh | EBV LMP1 NFkB | LGR2 antag
CCOc1ccc(-n2c(C)c(C(C)=O)c3cc(O)ccc32)cc1 | 64* | -18 | 35 | -6 | 27 | 14
Cc1noc(C)c1S(=O)(=O)Nc1ccc2c(c1)C(=O)N([C@@H](C)CO)C[C@@H](C)[C@@H](CN(C)C(=O)Nc1ccc(C(F)(F)F)cc1)OCCCC[C@@H](C)O2 | / | 26 | / | 6 | / | -4
C[C@H](CO)N1C[C@H](C)[C@@H](CN(C)Cc2ccc(C(F)(F)F)cc2)OCCCC[C@H](C)Oc2ccc(NC(=O)Nc3ccc(C(F)(F)F)cc3)cc2C1=O | / | -9 | / | -18 | / | 11
CC(=O)c1ccc(-c2cnc3c(NC=O)cc(-c4ccccc4Oc4ccccc4)cn23)cc1 | 59* | 84* | 14 | 33 | / | -3
Cc1noc(C)c1S(=O)(=O)Nc1cccc2c1O[C@@H](CN(C)C)[C@@H](C)CN([C@H](C)CO)C2=O | / | -14 | / | -4 | / | -11
CC1=CC(=O)C=C(C)C1=NOS(=O)(=O)c1ccccc1 | 47 | / | 42 | / | 29 | -4
CN1/C(=C\C=O)C(C)(C)c2ccccc21 | 6 | 15 | -9 | 4 | 3 | -5
COc1ccc(-c2cnc3c(NC=O)cc(-c4ccc(S(C)(=O)=O)cc4)cn23)cc1OC | -27 | 22 | 38 | 6 | / | 15
COc1cc(-c2noc(C)c2/C=C/c2ccc(N)cc2)cc(OC)c1OC | 9 | 79* | -2 | 57* | 1 | -8
O=C(Nc1nc(-c2ccccc2)cs1)c1ccccc1NS(=O)(=O)c1ccc(F)cc1 | 88* | 86* | 50 | / | ? | ?
C[C@H](CO)N1C[C@H](C)[C@H](CN(C)Cc2ccc(Oc3ccccc3)cc2)Oc2ccc(NC(=O)Cc3ccccc3)cc2CC1=O | / | 47 | / | 9 | / | -17
COc1ccc(S(=O)(=O)Nc2ccc3c(c2)C(=O)N([C@@H](C)CO)C[C@H](C)[C@@H](CN(C)S(=O)(=O)c2ccc(Cl)cc2)OCCCC[C@H](C)O3)cc1 | / | 65* | / | 21 | / | 11
Cc1cccc(N2CCN(C(=O)c3cc(S(=O)(=O)N4CCOCC4)cn3C)CC2)c1C | -19 | 4 | -2 | 13 | -2 | 3
C[C@@H](NC(=O)C[C@H]1CC[C@@H](NS(=O)(=O)c2cccc(F)c2)[C@H](CO)O1)c1ccccc1 | / | / | / | / | / | -12
N#CC1=C(N)N(c2ccc(Oc3ccccc3)cc2)C(=O)C1 | 88* | / | / | / | 2 | /
O=C(NCCn1cc(SCc2ccccc2)c2ccccc21)c1c(F)cccc1F | 50* | -8 | 22 | -13 | 3 | 2
C[C@@H]1CCCCO[C@H](CN(C)C(=O)NC2CCCCC2)[C@@H](C)CN([C@@H](C)CO)C(=O)c2cc(NC(=O)Nc3ccc(C(F)(F)F)cc3)ccc2O1 | / | 93* | / | 9 | / | 18
Cc1ccc(-n2nc3ccc(N)cc3n2)c(C)c1 | 87* | -63 | -9 | 41 | 9 | -51
Oc1cc2c(cc1CN1CCc3ccccc3C1)OCO2 | 31 | 21 | 18 | 1 | 0 | 0
C[C@@H]1CN([C@@H](C)CO)C(=O)Cc2cc(NS(=O)(=O)c3ccccc3)ccc2O[C@@H]1CN(C)S(=O)(=O)c1cn(C)cn1 | / | 2 | / | -5 | / | -11
Cc1nc(N2CCOCC2)c2cc(-c3ccccc3)sc2n1 | -14 | / | -38 | / | -4 | /
COc1ccc(-c2nnc(SCc3nc4ccccc4c(=O)[nH]3)o2)cc1 | 51* | -24 | 56* | -23 | -15 | 0
O=C(C[C@H]1C=C[C@@H](NC(=O)Nc2ccc(F)cc2)[C@H](CO)O1)NCCN1CCCC1 | / | -6 | / | 3 | / | 7
